# Assay outcomes (PubChem)
# TDP1 cell noCPT: qHTS for Inhibitors of human tyrosyl-DNA phosphodiesterase 1 (TDP1): qHTS in cells in absence of CPT. Potency, µM (highest dose often 46.2 µM), without a hit: at the top dose activity change, negative = growth inhibition, hits mostly inhibitors. AID 686978, 2013. 420,000 compounds, 15% hits. DT40 Tdp1-/- hTDP1 cells, no CPT, ATP luminescence, 48 h; also: potency is read from the fitted curve at half-maximal effect; nearly all actives have a fitted effect of over 55% in size
#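 Camptothecin absent (DMSO only). Human TDP1-complemented DT40 knockout cells, 400 cells/well, 37 °C for minimum 48 hr; ATP measured via CellTiter-Glo, 30 min dark incubation, luminescence.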
# DT40 TDP1 CPT: DT40-hTDP1 cell growth loss with CPT. Potency, µM (top dose mostly 46.2 µM), inactives show top-dose activity change, negative = growth inhibition, actives largely listed as inhibitors. chicken DT40 Tdp1-/-;hTDP1 cells + 20 nM CPT, ATP luminescence, 48 h. AID 686979. 420,000 compounds, 12% hits; also: potency is read from the fitted curve at half-maximal effect; nearly all actives have a fitted effect of over 55% in size
#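 Cell growth measured by CellTiter-Glo luminescence after a minimum 48 h, 37 C compound exposure with 20 nM CPT in Tdp1-knockout DT40 cells stably expressing hTDP1, seeded 400/well; qHTS titration format.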
# HT1080 IDH1KD tx: HT-1080 IDH1 knockdown cell toxicity (counter line); HT-1080 IDH1 knockdown viability, ATP luminescence, 48 h; Potency, µM (doses to about 46.1 µM), for inactives: at the highest dose activity, negative = toxicity, hits mostly cytotoxic; 360,000 compounds, 2% hits;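 also: potency is read from the fitted curve at half-maximal effect; 0% = DMSO wells and -100% = cell-free medium wells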
#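 Assay cells: HT-1080 with IDH1 knockdown, 750 per well, RPMI/5% FBS. Exposure: 48 h at 37 °C following 2 h pre-incubation. Read: CellTiter-Glo luminescence; fitted concentration-response, curve class assigned.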
# IL1B secr inh: inflammasome signaling inhibition, IL-1 beta readout; THP-1 LPS/ATP IL-1B secretion, AlphaLISA, 16 h; stronger effect = lower value; activity change, % at 57.5 µM; 360,000 compounds, 4.7% hits; AID 743279; in the data active = activity change below about -50%; inconclusive = mostly about -30% to -49%
#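 THP-1 cells pretreated 1 hr with compounds (up to 57.5 uM final), then stimulated with LPS (250 ng/mL final) plus ATP (1.25 mM final); secreted IL-1B measured by AlphaLISA after 16 hr, decreased signal indicating inhibition.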
# HT1080NT lethal: kills 2HG-producing HT-1080-NT fibrosarcoma cells. HT-1080-NT fibrosarcoma viability, CellTiter-Glo ATP luminescence, 48 h. Potency, µM (doses to about 46.1 µM), without a hit: at the highest dose activity, negative = less viability, actives largely listed as cytotoxic. 360,000 compounds, 1.6% hits;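 also: NT is the 2HG producing partner of a matched IDH1 knockdown line; potency is read from the fitted curve at half-maximal effect; 0% = DMSO-treated cells and -100% = media-only wells without cells; nearly all actives have a fitted effect of over 55% in size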
#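 Luminescent CellTiter-Glo readout after 48 hours of compound exposure at 37 degrees C defined viability of HT-1080-NT cells. Activity was normalized to DMSO wells and cell-free media wells; concentration-response curves were fitted and assigned curve classes.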
# The depositor's hits bear a star; ? = inconclusive; . = no result given; [ ] = another dose, or the depositor's remark. The list is not random: actives were taken first. Their share in the collection is about 19%. Unless noted, calls follow the shape of the dose curve; as a rule, active = well fitted curve in the direction sought with a large enough effect; inconclusive = small, poorly fitted or top-dose-only effect, or another doubt; inactive = no such curve, though single readings can be large; an effect the other way counts as inactive or inconclusive. Unless noted, % is scaled to controls: 0 for no effect and ±100 for the full control effect.
SMILES,TDP1 cell noCPT,DT40 TDP1 CPT,HT1080 IDH1KD tx,IL1B secr inh,HT1080NT lethal
Cc1ccc(C)c(S(=O)(=O)N2CCN(CC(=O)Nc3sccc3C#N)CC2)c1,18.4µM*,16.4µM*,-12.5%,-1.8,-6.8%
COc1ccc(CCNC(=O)c2cc(C(=O)c3cc(Cl)ccc3O)cn(CCc3ccc(OC)cc3)c2=O)cc1,10.3µM*,10.3µM*,-0.3%,-25.5,-10.8%
O=C(O)c1cc(-c2ccc3c(c2)OCCO3)n[nH]1,11.0%,15.8%,?,21.7,13.7%
COC(=O)c1ccc(N2C(c3cccc(OC)c3)=Cc3ccc(F)cc3C2c2c(C)[nH]c3ccccc23)cc1 (configuration not stated),?,23.1µM*,?,41.5,?
CC(C)(C)c1ccccc1NC(=O)c1ccc2c(c1)SC1=NS(=O)(=O)CCN12,?,29.1µM*,3.2%,-25.6,17.0%
CCCCOc1ccc(C(=O)N/C(=C/c2cccc([N+](=O)[O-])c2)C(=O)O)cc1,-25.5%,-7.3%,-6.7%,-61.8*,2.2%
CCCc1cc(C(=O)Nc2ccc(OC)cc2[N+](=O)[O-])cs1,-5.2%,-12.3%,-0.3%,?,4.7%
COC(=O)c1c(-c2cccnc2)csc1NC(=O)c1cc(C)on1,16.4µM*,?,-3.6%,-7.1,1.9%
CCOC(=O)C1CCN(C(=O)c2ccccc2NC(=O)c2ccc(Cl)cc2)CC1,23.1µM*,?,-2.4%,32.9,4.0%
COc1ccc(C(=O)N/N=C(\C)CC(=O)Nc2ccc(N(C)C)cc2)c(OC)c1,1.3%,11.5%,-7.1%,0.0,-0.5%
O=C(CSc1ccc(-c2ccccn2)nn1)N1CCCc2ccccc21,?,?,?,154.6,-23.5%
CCOc1ccc(/C=N/n2cc(-c3ccccc3)[nH]c2=S)cc1,5.17µM*,2.59µM*,-13.6%,-14.7,-12.6%
COc1ccccc1-c1nc2ccccc2n(CC(C)C)c1=O,?,?,0.0%,14.5,1.0%
CC1CN(CC(=O)NCCC2COc3ccccc3O2)Cc2cc(Cl)ccc2O1 (configuration not stated),-22.7%,5.5%[9.04 µM],.,.,.
CC(C)N(C(=O)Cn1cc(SCC(=O)Nc2ccccc2F)c2ccccc21)C(C)C,13µM*,?,.,.,.
CC(=O)c1cccc(S(=O)(=O)NC2CCSc3ccccc32)c1 (configuration not stated),11.6µM*,?,-5.1%,35.7,-1.7%
CC(/C=N/NC(=O)NC1CCCCC1)=C\c1ccccc1,20.6µM*,20.6µM*,8.4%,?,8.9%
Cc1cc(C(=O)N/N=C/c2ccc([N+](=O)[O-])s2)n[nH]1,5.17µM*,5.8µM*,-18.9%,-5.6,-7.1%
O=C(NCc1cccc(OC(F)(F)F)c1)c1cccc2c1C(=O)c1ccc(-c3ccc(F)cc3OCc3ccccc3)cc1S2(=O)=O,?,?,6.2%,-20.8,2.5%
Cc1ccc(N2CCN(C(=O)C3CCC(=O)N(Cc4ccc(Cl)cc4)C3)CC2)c(C)c1 (configuration not stated),18.4µM*,18.4µM*,-12.8%,-13.8,-7.7%
COc1cc(CNC(C)(C)CO)cc(Br)c1OCc1ccc(Cl)cc1Cl,?,?,16.4µM*,?,16.4µM*
O=C(CNC(=O)C1CC(=O)N(c2cccc3ccccc23)C1)Nc1ccccc1Br (configuration not stated),16.8%,-3.0%,6.0%,9.5,-6.7%
COc1cc(C)ccc1OCCOCCOc1cccc2ccc(C)nc12,16.4µM*,16.4µM*,?,27.2,-13.1%
Cc1ccc(-c2cc(C(=O)N3CCN(C(=O)c4ccco4)CC3)[nH]n2)cc1C,-25.7%,?,1.2%,?,-1.7%
CCCN1CCN(CCCNC(=S)Nc2ccc3nc(N4CCN(CC)CC4)cc(C)c3c2)CC1,?,?,-3.9%,-12.6,-2.4%
Cc1noc(C)c1S(=O)(=O)NCCc1csc2nc(-c3ccc(Cl)cc3)nn12,11.6µM*,23.1µM*,.,.,.
